Assay [1] can be described thus: ATG_TAL_CIS: Attagene CIS-FACTORIAL HepG2 Assay for human TAL Basal Promoter (AID 2282966).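 Further: background control endpoint measuring basal TAL promoter reporter mRNA not a specific factor.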 Particulars: HepG2 Attagene cis-factorial TAL promoter reporter; actives raise or lower the signal. The gist of the method:
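Readout: reporter mRNA, fluorescence by CE. System: HepG2, transient multi-reporter transfection, endogenous TF activity. Exposure: 24 h. Analysis: bidirectional, DMSO-normalized; background control.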

Assay [2] can be described thus: ATG_TGFb_CIS: Attagene CIS-FACTORIAL HepG2 Assay for human Transforming Growth Factor (TGF) (AID 2282967). Particulars: HepG2 Attagene CIS TGFb reporter, mRNA transcription; actives raise or lower the signal. A digest of the protocol: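 Liver HepG2 line, cis-factorial reporter panel, 24 h dosing. Quantitation: RT-PCR products labeled with 6-FAM, cut with HpaI, resolved by capillary electrophoresis; DMSO-referenced bidirectional analysis.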

A short description of assay [3]: ATG_VDRE_CIS: Attagene CIS-FACTORIAL HepG2 Assay for human Vitamin D Receptor Element (VDRE) (AID 2282968). As to conditions: HepG2 VDRE cis-reporter transcription, actives raise or lower the signal. A digest of the protocol:
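Reporter mRNA induction, quantified by capillary electrophoresis of fluorescently labelled RT-PCR products, was read 24 h after dosing HepG2 cells carrying transiently transfected cis-regulated reporter units; gain or loss relative to DMSO.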

The target of assay [4] is X-box-binding protein 1 (Homo sapiens) (UniProt P17861). The experiment in a line: ATG_Xbp1_CIS: Attagene CIS-FACTORIAL HepG2 Assay for human X-box Binding Protein 1 (XBP1) (AID 2282972). Particulars: HepG2 XBP1 cis-element reporter, Attagene multiplex; actives raise or lower the signal. The gist of the method:
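HepG2, transient MRTU transfection (cis-promoter driven), 24 h compound exposure. Total RNA → oligo(dT) RT → PCR → 6-FAM labeling → HpaI cut → CE. Bidirectional fit vs DMSO.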

The target in assay [5] is Estrogen-related receptor gamma (Homo sapiens) (UniProt P62508). Put plainly: ATG_ERRg_TRANS: Attagene TRANS-FACTORIAL HepG2 Assay for human Estrogen-Related Receptor gamma (ERRg) (AID 2282977; active means hit-call score of the fitted dose curve at least 0.9, where 1 is the maximum;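 further: hits increase reporter signal over DMSO so potencies reflect activators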). As to conditions: HepG2 Attagene TRANS reporter, ERRg transactivation. A digest of the protocol:
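HepG2 cells transiently transfected with multiplexed GAL4-UAS reporter units driven by chimeric NR-Gal4 proteins; 24 h exposure. Reporter mRNA quantified by RT-PCR, fluorescent labelling, HpaI digestion and capillary electrophoresis; gain of signal vs DMSO.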

For assay [6], the target named is Bile acid receptor (Homo sapiens) (UniProt Q96RI1). The experiment in a line: ATG_FXR_TRANS: Attagene TRANS-FACTORIAL HepG2 Assay for Farnesoid X Receptor (FXR) (AID 2282979; active means hit-call score of the fitted dose curve at least 0.9, where 1 is the maximum;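 further: hits raise reporter mRNA above DMSO so AC50 marks FXR activation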). As to conditions: HepG2 Attagene TRANS FXR-GAL4 reporter transcription. The gist of the method: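 Chimeric FXR-GAL4 activity in transiently transfected human HepG2 liver cells is scored as induction of reporter mRNA after 24 h of dosing. Detection uses RT-PCR with fluorescent labelling and capillary electrophoresis, with DMSO serving as baseline.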

Assay [7] has as its target Oxysterols receptor LXR-alpha (Homo sapiens) (UniProt Q13133). The experiment in a line: ATG_LXRa_TRANS: Attagene TRANS-FACTORIAL HepG2 Assay for human Liver X Receptor alpha (LXRa) (AID 2282980; active means hit-call score of the fitted dose curve at least 0.9, where 1 is the maximum). As to conditions: HepG2 Attagene TRANS reporter, LXRa transactivation. A digest of the protocol:
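Transient HepG2 transfectants, 24 h dosing, RT-PCR/CE mRNA reporter quantitation; gain-of-signal vs DMSO.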

The target of assay [8] is Oxysterols receptor LXR-beta (Homo sapiens) (UniProt P55055). Put plainly: ATG_LXRb_TRANS: Attagene TRANS-FACTORIAL HepG2 Assay for human Liver X Receptor beta (LXRb) (AID 2282981; active means hit-call score of the fitted dose curve at least 0.9, where 1 is the maximum). Particulars: HepG2 Attagene TRANS GAL4-LXRb reporter, mRNA. The gist of the method:
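Transient transfection HepG2 (multiplexed RTUs, GAL4-UAS); NR-Gal4 chimera; 24 h exposure; RNA → RT-PCR → 6-FAM primer extension → HpaI → CE; increase vs DMSO.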

The target of assay [9] is Hepatocyte nuclear factor 4-alpha (Homo sapiens) (UniProt P41235). The experiment in a line: ATG_HNF4a_TRANS: Attagene TRANS-FACTORIAL HepG2 Assay for human Hepatocyte Nuclear Factor 4 alpha (HNF4a) (AID 2282982; active means hit-call score of the fitted dose curve at least 0.9, where 1 is the maximum). Particulars: HepG2 HNF4a transactivation reporter, mRNA readout. A digest of the protocol:
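Readout is fluorescent reporter-transcript fragments resolved by capillary electrophoresis after RT-PCR from HepG2 cells dosed for 24 h. Cells carried transfected GAL4-UAS reporter constructs measuring exogenous NR-GAL4 chimera activity; DMSO served as baseline.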

A short description of assay [10]: ATG_M_06_TRANS: Attagene TRANS-FACTORIAL HepG2 Assay for M06 Transcription Factor (Internal Marker) (AID 2282983; active means hit-call score of the fitted dose curve at least 0.9, where 1 is the maximum;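 further: reporter transcript level by RT-PCR then capillary electrophoresis fluorescence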). Particulars: HepG2 Attagene TRANS M06 internal marker reporter. A digest of the protocol: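 Measured by capillary electrophoresis of fluorescently labelled RT-PCR products, this endpoint reflects reporter mRNA in HepG2 cells harbouring exogenous NR-GAL4 reporter constructs after 24 h exposure, with DMSO as baseline.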

Assay [11] can be described thus: ATG_M_32_TRANS: Attagene TRANS-FACTORIAL HepG2 Assay for M32 Transcription Factor (Internal Marker) (AID 2282984; active means hit-call score of the fitted dose curve at least 0.9, where 1 is the maximum;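 further: transcript level of a background control reporter unit measured by RT-PCR and capillary electrophoresis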). As to conditions: HepG2 Attagene TRANS M32 internal marker reporter. The gist of the method:
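Measures reporter mRNA induction in human HepG2 liver cells after 24 h chemical treatment. Transcripts from transiently transfected GAL4-UAS reporter units are amplified, fluorescently labelled and sized by capillary electrophoresis; gain of signal relative to DMSO.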

The target of assay [12] is Nuclear receptor subfamily 4 group A member 2 (Homo sapiens) (UniProt P43354). Put plainly: ATG_NURR1_TRANS: Attagene TRANS-FACTORIAL HepG2 Assay for human Nuclear Receptor Related Protein 1 (NURR1) (AID 2282985; active means hit-call score of the fitted dose curve at least 0.9, where 1 is the maximum). As to conditions: HepG2 Attagene TRANS reporter, mRNA readout. The gist of the method: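 Transient transfection of HepG2, human liver cells, with multiple GAL4-UAS reporter transcription units. Cells dosed 24 h, RNA isolated, reverse-transcribed, PCR-amplified, FAM-labelled, HpaI-digested, sized by capillary electrophoresis. DMSO served as negative control.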

Assay [13] has as its target Transcriptional activator Myb (Homo sapiens) (UniProt P10242). The experiment in a line: ATG_Myb_CIS: Attagene CIS-FACTORIAL HepG2 Assay for human Myeloblastosis (Myb) Proto-Oncogene Transcription Factor (AID 2282986). Particulars: HepG2 Attagene CIS-FACTORIAL Myb reporter transcription; actives raise or lower the signal. The gist of the method: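 Transiently transfected HepG2 cells carrying a multiplexed cis-promoter reporter set report endogenous Myb activity after 24 h compound exposure. Reporter mRNA is read by RT-PCR with capillary electrophoresis of fluorescent products, fitted bidirectionally against DMSO.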

In assay [14] the target is Nuclear respiratory factor 1 (Homo sapiens) (UniProt Q16656). The experiment in a line: ATG_NRF1_CIS: Attagene CIS-FACTORIAL HepG2 Assay for human Nuclear Respiratory Factor 1 (NRF1) Orphan Gene (AID 2282987). Particulars: HepG2 NRF1 cis-element reporter, Attagene multiplex; actives raise or lower the signal. A digest of the protocol: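 HepG2 cells transiently transfected with multiple cis-regulated reporter units, exposed 24 h. Reporter mRNAs measured by RT-PCR, fluorescent labelling, HpaI digestion and capillary electrophoresis; bidirectional fitting against DMSO.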

A short description of assay [15]: ATG_NFI_CIS: Attagene CIS-FACTORIAL HepG2 Assay for human Nuclear Factor I (NFI) (AID 2282989). Particulars: HepG2 cis-regulatory reporter, NFI response element transcription; actives raise or lower the signal. A digest of the protocol: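 Transfected HepG2 liver cells, exposed 24 h, supplied total RNA for oligo(dT) reverse transcription and reporter-specific PCR. Labelled, HpaI-cut fragments were sized by capillary electrophoresis; DMSO set the baseline for bidirectional fitting.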

Assay [16] can be described thus: ATG_GAL4_TRANS: Attagene TRANS-FACTORIAL HepG2 Assay for GAL4 (Internal Marker) (AID 2282976; active means hit-call score of the fitted dose curve at least 0.9, where 1 is the maximum). Particulars: HepG2 Attagene TRANS GAL4 internal marker reporter. A digest of the protocol:
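Fluorescence from capillary electrophoresis of labelled RT-PCR products quantifies reporter mRNA induction after 24 h dosing of HepG2 cells carrying transfected GAL4-UAS reporter transcription units. Vehicle DMSO serves as baseline.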

The target in assay [17] is Glucocorticoid receptor (Homo sapiens) (UniProt P04150). The experiment in a line: ATG_GR_TRANS: Attagene TRANS-FACTORIAL HepG2 Assay for human Glucocorticoid Receptor (GR) (AID 2282978; active means hit-call score of the fitted dose curve at least 0.9, where 1 is the maximum;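 further: activators score as hits since higher reporter transcript over DMSO is fitted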). As to conditions: HepG2 Attagene TRANS GR reporter, mRNA transcription. The gist of the method:
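HepG2 cells transiently transfected with GAL4-UAS reporter units and exogenous GR-Gal4 chimera, dosed 24 h. Reporter mRNA by RT-PCR, FAM labeling, HpaI digest and capillary electrophoresis; gain-of-signal fit versus DMSO.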

The results in this text go back to PubChem BioAssay (EPA / NIEHS).

SMILES strings stand for the structures. Records with an inconclusive call do not appear. Activity calls are given as the source filed them. How the source made its calls, unless noted: active means hit-call score of the fitted dose curve at least 0.9, where 1 is the maximum; inactive means score below 0.9.

Chain of Nuclear respiratory factor 1 (Homo sapiens) (Q16656 whole entry, looked up): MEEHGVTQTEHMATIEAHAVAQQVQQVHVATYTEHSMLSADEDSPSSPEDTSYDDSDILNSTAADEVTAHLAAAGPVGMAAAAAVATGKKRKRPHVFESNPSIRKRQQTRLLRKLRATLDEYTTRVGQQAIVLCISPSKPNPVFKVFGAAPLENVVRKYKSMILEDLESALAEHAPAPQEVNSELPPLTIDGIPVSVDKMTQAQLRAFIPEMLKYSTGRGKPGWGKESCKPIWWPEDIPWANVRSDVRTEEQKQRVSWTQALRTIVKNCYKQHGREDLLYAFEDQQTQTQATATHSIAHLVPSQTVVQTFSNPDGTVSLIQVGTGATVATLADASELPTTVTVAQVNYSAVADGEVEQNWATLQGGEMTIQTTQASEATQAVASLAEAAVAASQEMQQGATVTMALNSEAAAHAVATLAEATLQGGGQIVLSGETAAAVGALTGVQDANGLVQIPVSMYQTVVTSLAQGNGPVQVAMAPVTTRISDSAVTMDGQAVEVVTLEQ
Chain of Hepatocyte nuclear factor 4-alpha (Homo sapiens) (P41235 whole entry, looked up, the tested form may be a part): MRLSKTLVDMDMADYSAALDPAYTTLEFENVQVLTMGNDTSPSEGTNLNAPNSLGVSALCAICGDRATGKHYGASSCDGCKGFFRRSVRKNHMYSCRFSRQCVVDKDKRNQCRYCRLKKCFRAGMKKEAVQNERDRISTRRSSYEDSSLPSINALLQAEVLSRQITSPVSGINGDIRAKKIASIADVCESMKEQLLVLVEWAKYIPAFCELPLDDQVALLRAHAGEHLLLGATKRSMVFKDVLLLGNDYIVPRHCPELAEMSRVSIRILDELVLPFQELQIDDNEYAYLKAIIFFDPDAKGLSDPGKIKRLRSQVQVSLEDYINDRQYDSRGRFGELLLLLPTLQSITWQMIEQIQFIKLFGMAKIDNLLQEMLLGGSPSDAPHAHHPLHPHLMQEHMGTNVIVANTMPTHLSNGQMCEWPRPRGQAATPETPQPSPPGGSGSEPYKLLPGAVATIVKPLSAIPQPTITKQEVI
Chain of Oxysterols receptor LXR-beta (Homo sapiens) (P55055 whole entry, looked up, the tested form may be a part): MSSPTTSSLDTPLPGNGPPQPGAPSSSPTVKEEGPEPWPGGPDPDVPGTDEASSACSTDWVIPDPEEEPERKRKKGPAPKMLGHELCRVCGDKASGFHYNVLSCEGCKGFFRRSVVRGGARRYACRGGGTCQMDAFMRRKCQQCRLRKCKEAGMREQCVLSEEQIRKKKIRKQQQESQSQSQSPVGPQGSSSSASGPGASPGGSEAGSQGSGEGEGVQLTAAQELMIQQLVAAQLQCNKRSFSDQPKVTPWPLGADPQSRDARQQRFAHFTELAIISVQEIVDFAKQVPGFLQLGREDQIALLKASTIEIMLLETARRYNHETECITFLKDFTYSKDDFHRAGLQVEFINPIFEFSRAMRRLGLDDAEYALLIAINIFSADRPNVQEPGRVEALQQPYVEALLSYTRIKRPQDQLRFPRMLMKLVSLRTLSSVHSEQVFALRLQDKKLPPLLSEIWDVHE
Chain of Glucocorticoid receptor (Homo sapiens) (P04150 whole entry, looked up, the tested form may be a part): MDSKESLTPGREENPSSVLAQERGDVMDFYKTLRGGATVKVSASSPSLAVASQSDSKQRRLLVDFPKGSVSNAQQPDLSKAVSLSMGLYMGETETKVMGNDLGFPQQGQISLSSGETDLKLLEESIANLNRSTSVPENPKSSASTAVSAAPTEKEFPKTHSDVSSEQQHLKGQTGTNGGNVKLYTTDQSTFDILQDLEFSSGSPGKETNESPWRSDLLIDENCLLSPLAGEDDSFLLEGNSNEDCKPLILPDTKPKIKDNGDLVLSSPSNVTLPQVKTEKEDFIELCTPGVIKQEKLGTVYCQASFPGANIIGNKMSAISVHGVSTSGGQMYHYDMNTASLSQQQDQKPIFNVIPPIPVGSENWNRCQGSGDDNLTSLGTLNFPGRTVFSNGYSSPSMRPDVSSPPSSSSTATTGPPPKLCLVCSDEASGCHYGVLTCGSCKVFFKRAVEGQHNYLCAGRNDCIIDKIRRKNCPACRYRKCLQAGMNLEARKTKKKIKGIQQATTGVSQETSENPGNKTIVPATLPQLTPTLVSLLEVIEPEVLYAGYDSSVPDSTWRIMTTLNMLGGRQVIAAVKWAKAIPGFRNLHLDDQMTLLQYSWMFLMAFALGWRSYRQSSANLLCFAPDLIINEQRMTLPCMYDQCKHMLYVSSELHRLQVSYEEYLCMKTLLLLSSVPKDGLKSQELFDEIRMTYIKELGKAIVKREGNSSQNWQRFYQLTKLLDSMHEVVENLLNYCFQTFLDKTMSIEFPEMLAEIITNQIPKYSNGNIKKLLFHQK
Chain of Bile acid receptor (Homo sapiens) (Q96RI1 whole entry, looked up, the tested form may be a part): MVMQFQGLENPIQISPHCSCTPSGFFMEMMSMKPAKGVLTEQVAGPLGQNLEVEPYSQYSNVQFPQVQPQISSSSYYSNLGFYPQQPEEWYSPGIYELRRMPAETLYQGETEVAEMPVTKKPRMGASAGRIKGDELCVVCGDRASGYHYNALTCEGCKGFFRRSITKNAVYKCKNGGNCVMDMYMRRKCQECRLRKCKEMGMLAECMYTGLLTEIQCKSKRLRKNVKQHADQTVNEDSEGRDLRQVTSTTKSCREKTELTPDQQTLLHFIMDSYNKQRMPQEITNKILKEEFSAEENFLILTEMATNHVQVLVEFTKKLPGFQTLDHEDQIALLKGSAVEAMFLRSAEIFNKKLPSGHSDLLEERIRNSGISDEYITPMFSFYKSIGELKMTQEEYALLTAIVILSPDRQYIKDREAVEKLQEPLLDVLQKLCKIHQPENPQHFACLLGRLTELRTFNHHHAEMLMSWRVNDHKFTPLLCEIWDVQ
Chain of Transcriptional activator Myb (Homo sapiens) (P10242 whole entry, looked up): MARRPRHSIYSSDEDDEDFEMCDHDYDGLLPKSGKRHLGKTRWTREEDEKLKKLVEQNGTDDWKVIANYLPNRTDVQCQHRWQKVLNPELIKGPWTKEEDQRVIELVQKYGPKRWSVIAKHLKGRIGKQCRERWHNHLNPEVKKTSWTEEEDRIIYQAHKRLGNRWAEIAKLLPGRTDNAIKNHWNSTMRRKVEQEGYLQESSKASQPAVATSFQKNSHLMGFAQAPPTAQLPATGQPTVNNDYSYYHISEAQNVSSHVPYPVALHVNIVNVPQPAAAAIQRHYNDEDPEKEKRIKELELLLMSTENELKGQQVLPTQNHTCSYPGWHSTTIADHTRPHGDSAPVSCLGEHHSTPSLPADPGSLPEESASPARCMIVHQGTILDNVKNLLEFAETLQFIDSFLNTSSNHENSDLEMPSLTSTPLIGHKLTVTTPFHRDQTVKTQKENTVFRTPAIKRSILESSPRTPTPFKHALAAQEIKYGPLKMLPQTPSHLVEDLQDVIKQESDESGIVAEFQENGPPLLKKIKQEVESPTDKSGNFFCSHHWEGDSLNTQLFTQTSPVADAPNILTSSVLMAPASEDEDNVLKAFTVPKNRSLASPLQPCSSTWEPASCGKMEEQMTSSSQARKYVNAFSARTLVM
Chain of Nuclear receptor subfamily 4 group A member 2 (Homo sapiens) (P43354 whole entry, looked up, the tested form may be a part): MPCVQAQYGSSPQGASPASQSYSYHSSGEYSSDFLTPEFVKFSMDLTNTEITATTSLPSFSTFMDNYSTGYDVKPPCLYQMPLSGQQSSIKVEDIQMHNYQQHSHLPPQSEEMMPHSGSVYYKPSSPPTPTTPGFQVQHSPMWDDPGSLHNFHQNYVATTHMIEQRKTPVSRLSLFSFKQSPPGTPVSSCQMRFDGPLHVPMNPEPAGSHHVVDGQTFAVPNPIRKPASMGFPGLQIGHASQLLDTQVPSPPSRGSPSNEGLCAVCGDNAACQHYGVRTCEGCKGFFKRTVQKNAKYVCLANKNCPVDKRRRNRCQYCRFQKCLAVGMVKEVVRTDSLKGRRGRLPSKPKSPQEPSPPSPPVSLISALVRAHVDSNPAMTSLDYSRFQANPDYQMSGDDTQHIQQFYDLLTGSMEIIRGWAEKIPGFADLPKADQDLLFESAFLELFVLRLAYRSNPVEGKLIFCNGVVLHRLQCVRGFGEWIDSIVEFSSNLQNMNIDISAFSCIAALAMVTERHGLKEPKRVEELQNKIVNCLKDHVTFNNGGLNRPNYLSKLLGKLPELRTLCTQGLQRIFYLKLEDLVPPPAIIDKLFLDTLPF
Chain of Oxysterols receptor LXR-alpha (Homo sapiens) (Q13133 whole entry, looked up): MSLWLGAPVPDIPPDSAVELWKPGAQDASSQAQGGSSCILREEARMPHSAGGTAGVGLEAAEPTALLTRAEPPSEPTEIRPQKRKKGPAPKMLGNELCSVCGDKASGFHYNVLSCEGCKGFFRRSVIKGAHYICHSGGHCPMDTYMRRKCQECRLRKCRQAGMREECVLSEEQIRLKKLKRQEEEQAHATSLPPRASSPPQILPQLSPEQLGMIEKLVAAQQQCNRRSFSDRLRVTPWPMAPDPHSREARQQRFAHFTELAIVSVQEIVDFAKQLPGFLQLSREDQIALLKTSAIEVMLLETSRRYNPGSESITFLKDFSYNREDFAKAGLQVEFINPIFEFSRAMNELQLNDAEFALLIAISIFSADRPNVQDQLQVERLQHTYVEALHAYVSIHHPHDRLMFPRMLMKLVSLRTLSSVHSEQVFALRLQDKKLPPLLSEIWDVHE
Chain of X-box-binding protein 1 (Homo sapiens) (P17861 whole entry, looked up): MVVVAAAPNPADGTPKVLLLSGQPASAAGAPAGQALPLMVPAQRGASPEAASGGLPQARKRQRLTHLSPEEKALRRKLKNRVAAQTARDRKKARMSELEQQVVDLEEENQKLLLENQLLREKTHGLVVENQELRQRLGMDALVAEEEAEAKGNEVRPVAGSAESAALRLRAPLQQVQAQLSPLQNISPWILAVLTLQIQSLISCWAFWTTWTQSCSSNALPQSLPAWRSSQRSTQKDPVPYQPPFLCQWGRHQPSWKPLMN

What is called AC50 is the midpoint of the concentration-response curve, whichever way the signal moves. For the compound `[Cl][Au]([Cl])[Cl]`, the compound was called inactive in assay [1], in assay [2], in assay [3], in [4], in assay [5] and in assay [6]. The result in [7], in assay [8], in [9], in assay [10], in [11] and in assay [12] was inactive. Besides, the compound was called inactive in assay [13] and in [15]. In addition, the AC50 in assay [14] was 147 µM (active).
Turning to `CCCCC(CC)COC(=O)c1ccc(O)cc1` (stereo not given), the compound was called inactive in assay [1], in assay [2], in assay [3], in assay [4], in assay [16] and in assay [17]. The result in assay [6], in assay [7], in assay [8], in assay [9], in assay [10] and in assay [11] was inactive. Further, the compound was called inactive in [12], in assay [14] and in [15].
As to `O=C(Nc1ccc2c(O)c(N=Nc3ccc(N=Nc4ccc(S(=O)(=O)O)cc4)cc3)c(S(=O)(=O)O)cc2c1)c1ccccc1`, the compound was classed as inactive in [1], in [2], in [3], in assay [4], in [16] and in assay [7]. In addition, the outcome in assay [8], in assay [10], in [11], in assay [12], in [13] and in [14] was inactive. For the same compound, the compound was called inactive in [15].
As for `O=C1OC2(c3ccccc31)c1ccc(O)c(Br)c1Oc1c2ccc(O)c1Br`, the call in assay [1], in assay [2], in assay [4], in assay [17], in [7] and in [8] was inactive. Moreover, the outcome in assay [9], in assay [10], in assay [11], in [12], in assay [13] and in [14] was inactive. The call in assay [15] was inactive. Besides, the AC50 in assay [3] is 27.3 µM (active).
In the case of `O=C(CC(=O)c1ccccc1)c1ccccc1`, the compound was called inactive in assay [1], in assay [2], in [3], in [17], in assay [6] and in assay [8]. Moreover, the call in [10], in [11] and in assay [12] was inactive. Further, the AC50 was 45.1 µM (active) in assay [4], 100 µM (active) in assay [13], 176 µM (active) in assay [14] and 100 µM (active) in assay [15].
Consider `CCN(CCC#N)c1ccc(N=Nc2ccc([N+](=O)[O-])cc2)cc1`, for which the compound was classed as inactive in [1], in assay [2], in assay [3], in assay [4], in assay [16] and in assay [5]. The outcome in assay [6], in assay [10], in [11], in assay [13], in assay [14] and in assay [15] was inactive.
Consider `CCNCCO`, for which the result in assay [1], in assay [2], in assay [3], in [4], in assay [17] and in assay [6] was inactive. Further, the result in assay [9], in [10], in [12], in assay [14] and in [15] was inactive.
Take `CCC(Cl)C(Cl)C(Cl)CC(Cl)C(Cl)C(C)Cl` (stereo not given): the compound was called inactive in assay [1], in assay [4], in assay [17], in assay [7], in assay [8] and in assay [9]. The call in [10], in [11], in [12], in assay [13], in [14] and in assay [15] was inactive. Besides, the AC50 in [2] is 64.6 µM (active); in assay [3] it was 3.17 µM (active); in assay [6] it was 11 µM (active).
In the case of `C=C1CC[C@H](O)C/C1=C/C=C1\CCC[C@]2(C)[C@@H]([C@H](C)/C=C/[C@H](C)C(C)C)CC[C@@H]12`, the call in assay [1], in assay [2], in assay [3], in [4], in assay [17] and in assay [6] was inactive. The call in assay [7], in [10], in [11], in [13], in assay [14] and in assay [15] was inactive.
